Measurements as given in PubChem BioAssay AID1345083 (National Center for Advancing Translational Sciences (NCATS), 2018).
The whole screen tested about 94,000 compounds, of which about 6,200 (6.6%) were called active. Roughly 31% stayed inconclusive and do not appear here. Calls follow the shape of the dose curve; as a rule, active = well fitted inhibition curve with a large enough effect; inconclusive = small, poorly fitted or top-dose-only effect; inactive = flat fitted curve, though single readings scatter. What follows is part of a selection rich in actives, with near analogues and random picks from the rest. A call without a number means that no potency is given here.

Experiment: Cytotoxic Profiling in HEK 293 Cell Line of Diverse Libraries Using Quantitative High-Throughput Screening; also: nearly all actives have a fitted effect of over 60% in size
Details: HEK 293 viability, ATP luminescence (CellTiter-Glo), 48-72 h; series mostly up to 115 µM
Description: Cell-based phenotypic screening is a commonly used approach to discover biological pathways, novel drug targets, chemical probes and high-quality hit-to-lead molecules. Many hits identified from high-throughput screening campaign are ruled out through a series of follow-up potency, selectivity/specificity, and cytotoxicity assays. Prioritization of molecules with little or no cytotoxicity for a more in-depth downstream evaluation influence the future direction of projects, so cytotoxicity profiling of the screening libraries at early stage is essential for increasing the likelihood of candidate success. In this study, we analyzed results from a cell-based cytotoxicity screening campaign, comprising nearly 10,000 compounds in NCATS annotated libraries, and over 100,000 compounds in a diversity library, evaluated in four normal cell lines (HEK 293, NIH 3T3, CRL-7250 and HaCat) and a cancer cell line (KB 3-1, a HeLa subline) with overall screening outcomes, hit rates, pan-activity and selectivity. For the annotated library, we also examined the primary targets and mechanistic pathways regularly associated with cell death. To our knowledge, this is the first study to use high-throughput screening to profile large libraries for cytotoxicity assessment in both normal and cancer cell lines. In summary, the results generated here constitutes a valuable resource for the scientific community and provides insight on identifying cytotoxic compounds with particular mechanisms of action, and prioritizing compounds with suitable cytotoxicity profile for further evaluation.
HEK 293 cells were seeded into white 1536-well plates using a Multidrop Combi peristaltic dispenser (ThermoFisher, Waltham, MA) at a density of 250 cells/well in 5 uL of medium respectively. A pintool (Kalypsys) was used to transfer 23 nL of compound solution to the 1536-well assay plates. After 48 or 72 hr incubation at 37 degree Celsius, 5% CO2 and 95% humidity, 2.5 uL of CellTiter-Glo (Promega) was dispensed into each well using a dispenser (Aspect Automation, St. Paul, MN) with solenoid valves (Lee Valves, Westbrook CT). Plates were left at room temperature for 10 min before imaging the ATP-coupled luminescence using a ViewLux microplate imager (PerkinElmer, Waltham, MA).
Potency is read from the fitted curve at half-maximal effect.

Row | Structure (SMILES) | Potency
1 | Cc1noc(C)c1-c1cc(-c2cncnc2)cn2cncc12 | inactive
2 | COCC(=O)N(C1CCOCC1)C1CCN(C(=O)c2cccc(OC)c2)CC1 | inactive
3 | COc1ccc(CNC(=O)NCC(=O)N2CCCCCCNC(=O)CC2c2ccccc2)cc1 (stereo not drawn) | inactive
4 | CCOc1ccccc1NC(=O)CN1C(=O)C(c2ccccc2)=NC12CCCC2 | 79.4 µM (active)
5 | Cc1ccc(N2CC(c3noc(-c4cc(Cl)ccc4F)n3)CC2=O)cc1 (stereo not drawn) | inactive
6 | O=C(NCc1ccc(F)cc1)c1ccc2nnc(Cc3ccco3)n2c1 | inactive
7 | O=S(=O)(Cc1ccccc1)N1CCCC(Cc2nncn2CC2CC2)C1 (stereo not drawn) | inactive
8 | COCCOc1cc(=O)n2c(c1C(=O)NCc1ccccc1)CCOCC2 | inactive
9 | N#Cc1cccc(CN2CCCN(S(=O)(=O)c3ccccc3)CCC(=O)NCC2)c1 | inactive
10 | CN(C)C(=O)c1cc(-c2cccc(C(F)(F)F)c2)c2nncn2n1 | inactive
11 | O=C1CCCCC(CNC(=O)c2ccoc2)N1 (stereo not drawn) | inactive
12 | C=CCNC(=O)C(NC(=O)c1cccc(OC)c1)C1CCN(C(=O)c2ccccc2F)CC1 (stereo not drawn) | inactive
13 | COc1cccc(CC(=O)NCCc2noc(-c3cccnc3)n2)c1 | inactive
14 | c1c[nH]c(CNC[C@H]2Cn3ccnc3CO2)n1 | inactive
15 | CCc1cccc(C)c1NC(=O)CN1C(=O)C(c2ccccc2)=NC12CCCC2 | inactive
16 | CCN1C(=O)COC[C@@H]1C(O)c1ccc(NC(=O)Cc2ccc(OC)cc2)cc1 (stereo partly drawn) | inactive
17 | COc1ccc(-c2ccnc(N[C@H]3CO[C@H]4[C@@H]3OC[C@H]4OC(=O)Nc3cccc4ccccc34)n2)cc1 | 39.8 µM (active)
18 | COc1ccccc1-c1cnc(Nc2ccncc2)c2c1CCO2 | 63.1 µM (active)
19 | COc1ccc(CN2CCC3(CC(C(C)C)=NO3)C2)cc1 (stereo not drawn) | inactive
20 | CC(C)CN1C(=O)c2cccn2CC1C(=O)NC1CCS(=O)(=O)C1 (stereo not drawn) | inactive
21 | CCS(=O)(=O)N1CC(F)(F)C[C@H]1c1nc(C2CC2)no1 | inactive
22 | COCCCn1c(=O)c(C(=O)N2CCN(C(=O)c3ccccc3)CC2)nc2cccnc21 | inactive
23 | O=C(Nc1ccc(Cl)cc1)N[C@H]1CO[C@H]2[C@@H]1OC[C@H]2O | inactive
24 | Cc1ccccc1C(=O)N1CCN(C(=O)c2nc3cccnc3n(C3CC3)c2=O)CC1 | inactive
25 | COC(=O)[C@H]1CCCN1C(=O)[C@@H]1C[C@@H](NS(=O)(=O)c2cccs2)CCN1C(=O)COCC(=O)O | inactive

Row | Structure (SMILES) | Potency
26 | COCC(=O)N(C1CCOCC1)C1CCN(S(=O)(=O)c2ccc(F)c(F)c2)CC1 | inactive
27 | Cc1cc(C)n(Cc2cc(C(=O)N3CCSCC3)n[nH]2)n1 | inactive
28 | Cc1ccc(N2CCN(C(=O)c3ccc4c(c3)N(C)C3CCCCCN3C4=O)CC2)cc1 (stereo not drawn) | 39.8 µM (active)
29 | Cc1cccc(S(=O)(=O)N2CCC(n3cnnc3C(C)C)CC2)c1 | inactive
30 | Cc1nnc(-c2cc(-c3ccccc3)ccn2)n1CCc1ccccc1 | 89.1 µM (active)
31 | O=[S+]([O-])(c1ccccc1)N1CCC2(CC(c3cccnc3)=NO2)C1 (stereo not drawn) | inactive
32 | O=C(c1ccoc1)N1CCOc2ccc(CN3CCc4ccccc4C3)cc2C1 | 39.8 µM (active)
33 | O=C(O)CCC(=O)N1CCOC2(CCN(C(=O)c3ccccc3)CC2)C1 | inactive
34 | Cc1noc(C)c1C(=O)N[C@@H]1CN(c2ccncn2)C[C@H]1CN(C)C | inactive
35 | O=C(Cn1nc(-c2ccco2)ccc1=O)NC1CCCc2c1[nH]c1c(Cl)cccc21 (stereo not drawn) | inactive
36 | O=C(NC1CCCN(c2ccc3nnc(C4CC4)n3n2)C1)c1ccc(Cl)nc1 (stereo not drawn) | inactive
37 | C1CCC(COCCc2noc(C3CNC3)n2)C1 | 6.31 µM (active)
38 | COc1cccc(C(=O)N2CCC(N3C(=O)c4c(c(C)nn4-c4ccccc4)C3C)C2)c1 (stereo not drawn) | 35.5 µM (active)
39 | Cc1nc(N2CCC(NCCNc3ccncc3C)CC2)c2ccsc2n1 | 35.5 µM (active)
40 | Cc1cnc(CC2CCN(S(=O)(=O)c3ccc(C#N)cc3)C2)n1Cc1ccccc1 (stereo not drawn) | 44.7 µM (active)
41 | CCn1ccc(C(=O)N2CCCN(S(=O)(=O)c3ccccc3)CCC(=O)NCC2)n1 | inactive
42 | CC(C)CNC(=O)C1Cn2cccc2C(=O)N1CC(C)C (stereo not drawn) | inactive
43 | O=C(c1cccc(Cl)c1)N1CCC(C(=O)N2CCCC(c3nc4ccncc4[nH]3)C2)CC1 (stereo not drawn) | inactive
44 | O=C(NCc1cccc(C(F)(F)F)c1)c1nn(CCOc2ccccc2)c2c1CNCC2 | 28.2 µM (active)
45 | COCCOCc1nc(C2CCN(C(=O)c3ccncc3)CC2)no1 | inactive
46 | Cn1ccnc1CN1CCCC(CCC(=O)Nc2ccccc2F)C1 (stereo not drawn) | inactive
47 | CC(c1cccs1)N(C)[S+](=O)([O-])c1cccc(C(F)(F)F)c1 (stereo not drawn) | inactive
48 | NC(=O)[C@H](Cc1cccs1)NC(=O)[C@@H]1C[C@@H](NC(=O)c2cnccn2)CCN1C(=O)COCC(=O)O | inactive
49 | CC(C)CC(=O)N1CCCN(c2nnc3ccccn23)CC1 | inactive
50 | COc1ccc(-c2noc(-c3cccn3CC(=O)Nc3ccccc3)n2)cc1F | inactive

Row | Structure (SMILES) | Potency
51 | COc1ccc(C(=O)N2CCCC(C(=O)N3CCCC(c4nc5ccncc5[nH]4)C3)C2)cc1 (stereo not drawn) | inactive
52 | COc1ccccc1C(=O)NCC1COc2ncncc2C(=O)N1Cc1ccccc1 (stereo not drawn) | inactive
53 | COc1ccc(S(=O)(=O)N2CCC(N(C(=O)C3CC3)C3CCOCC3)CC2)cc1 | inactive
54 | Cc1ccccc1NC(=O)CN1C(=O)NC(c2ccccc2Cl)C2=C1COC2=O (stereo not drawn) | inactive
55 | Cc1cc2nc3n(c(=O)c2n1CC(=O)Nc1cc(F)cc(F)c1)CCCC3 | inactive
56 | COc1ccccc1C(=O)N1CCCN(c2nnc3ccccn23)CC1 | inactive
57 | Cc1ncsc1CCC(=O)N[C@@H]1COCC[C@@H]1Oc1cccc(F)c1 | inactive
58 | Cc1ccccc1CN1Cc2nc(NCc3ccncc3)ccc2OCC1=O | 89.1 µM (active)
59 | COc1ccc(Cn2c(CN(C)S(C)(=O)=O)n[nH]c2=O)cc1 | inactive
60 | COc1ccc([C@@H](NC(=O)Cc2c(F)cccc2Cl)C2CC(O)C2)cn1 (stereo partly drawn) | inactive
61 | COc1ccc2cc(-c3[nH]ncc3CN3CCN(c4cccc(C)n4)CC3)ccc2c1 | 20 µM (active)
62 | Cc1cnc(CCNC(=O)c2cn(C)cn2)n1C1CC1 | inactive
63 | O=C(CCC1CCN(S(=O)(=O)c2ccccc2)CC1)NCc1ccccn1 | inactive
64 | CC(C)CC(=O)N1CCN(c2nnc3ccccn23)CC1 | inactive
65 | CCNC(=O)O[C@@H]1CO[C@H]2[C@@H]1OC[C@@H]2NC(=O)c1cccc(C(=O)OC)c1 | inactive
66 | Cc1ccc(CN2C(=O)[C@@H]3C[C@@H](O)CN3C3(CN(Cc4ccccn4)C3)C2=O)o1 | inactive
67 | Cc1nn2c(c1-c1ccccc1-c1ccccc1)N(CC1CC1)CCC2 | 2.82 µM (active)
68 | COc1cccc(NC(=O)N[C@H]2CCN(C(=O)C=C(C)C)[C@@H]2C(=O)N[C@@H](Cc2cccs2)C(N)=O)c1 | inactive
69 | COc1ccc(-c2ccccc2C(=O)N2CCC(NC(=O)Cc3ccc(F)cc3)CC2)nn1 | inactive
70 | COc1ccccc1C(=O)NCC1Cn2cccc2C(=O)N1Cc1cccnc1 (stereo not drawn) | inactive
71 | CN(Cc1ccccc1)Cc1cc(CC2(NCc3ccc(CO)o3)COC2)no1 | inactive
72 | Cc1cc(C)n(C2CN(c3cc(C4CC(O)C4)nc(C)n3)C2)n1 (stereo not drawn) | inactive
73 | CCOC(=O)[C@H]1[C@@H](O)C(=O)N(Cc2ccccc2)C12CCN([S+](C)(=O)[O-])CC2 | inactive
74 | O=C(NC1CCCc2c1[nH]c1ccc(F)cc21)c1ccccn1 (stereo not drawn) | inactive
75 | COCC(=O)N[C@H]1CC(C)(C)[C@@H]2C[C@@](C)(O)CC[C@]12CCC(=O)N1CCN(c2ccccc2OC)CC1 | inactive

Row | Structure (SMILES) | Potency
76 | COc1ccc(C(=O)N2CCN(Cc3ccccc3-c3ccc(C)c(Cl)c3)CC2)cc1 | inactive
77 | O=[S+]1([O-])NCC2(CCN(CC3CC3)CC2)Oc2ncccc21 | inactive
78 | CCOC(=O)C1(Cc2ccccc2F)CCCN(C(=O)CN2CCOC2=O)C1 (stereo not drawn) | inactive
79 | COCCN1Cc2cc(OC)ccc2N(CC(O)COc2ccc(OC)cc2)CCC1=O (stereo not drawn) | inactive
80 | Cc1noc(C)c1S(=O)(=O)N1CCCC(c2nn[nH]n2)C1 (stereo not drawn) | inactive
81 | COCCc1noc(CC2CCOC3(CCN(C(=O)Nc4ccc5c(c4)OCCO5)CC3)C2)n1 (stereo not drawn) | inactive
82 | COC(=O)CNC(=O)C1CCN(Cc2ccccc2-c2ccccc2F)CC1 | inactive
83 | CN(C)CCN(C)C(=O)c1ccc2c(c1)NC(C)(COc1ccc3[nH]ccc3c1)CO2 (stereo not drawn) | 112 µM (active)
84 | CN1CCCN(C(=O)c2ccccc2)c2ccccc21 | inactive
85 | COc1ccc(CNC(=O)[C@@H]2CCC[C@@H](NCc3nccs3)CN(C)C(=O)C2)cc1 | inactive
86 | c1ccc2sc(C3CCCN(Cc4cc5n(n4)CCNC5)C3)nc2c1 (stereo not drawn) | inactive
87 | O=S(=O)(c1ccccc1)N1CCC(F)(c2nc(Cc3ccccc3)no2)CC1 | 44.7 µM (active)
88 | CC1=C[C@@H](CC#N)[C@H](C(C)C)C[C@H]1CC(=O)N1CCN(C)CC1 | inactive
89 | CC(C)(C)C(=O)Nc1cc(C2CC2)nn1-c1ccccc1 | inactive
90 | COc1ccc(C(=O)N[C@@H]2CCC[C@@H]2C(=O)NCc2cccc(OC)c2)cc1 | inactive
91 | CNC(=O)c1cc(C)nc2onc(C3CCCN3C(=O)Cc3ccc(F)cc3)c12 (stereo not drawn) | inactive
92 | Cc1ccc(-c2cccc(CN3CCCC(NC(=O)c4ccc(C(F)(F)F)cc4)C3)c2)cc1Cl (stereo not drawn) | inactive
93 | COCC(=O)NC1CCC12CCN(C(=O)CCCc1ccccc1)CC2 (stereo not drawn) | inactive
94 | O=C(c1ccc(F)cc1)N1CCC2(CC1)CCN(Cc1cccs1)c1ccccc1O2 | 44.7 µM (active)
95 | CCOc1ccc(NC(=O)Cn2nc3n(c2=O)CCN(Cc2ccccc2C)C3=O)cc1 | inactive
96 | COc1cc(C)c(CN2CCN3C(=O)CNC(=O)C3C2)cc1C(C)C (stereo not drawn) | inactive
97 | O=C(NC1CCN(C(=O)N2CC3CC(C2)[C@H]2CCCC(=O)N2C3)CC1)c1ccsc1 (stereo partly drawn) | inactive
98 | CN(CCc1cn[nH]c1)c1ccc(-c2nc(-c3ccccc3F)no2)cn1 | 31.6 µM (active)
